The list is not random: actives were taken first. Their share in the collection is about 8.3%.
HCV inh: blocks hepatitis C virus. AID 651820. Huh7.5.1 HCVcc-Cre infection, luciferase reporter, 44 h. 3.4% of 340,000 active. Potency, µM (series often up to 41.8 µM), for inactives: top-dose activity change, negative = inhibition, hits mostly inhibitors; also: potency is read from the fitted curve at half-maximal effect
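Infectious HCV cell culture screen: compound-treated cells (1,000/well, pre-plated 4 h) are infected with HCVcc-Cre at roughly 0.5 moi and grown 44 h. Infection is quantified by luciferase signal after 15 min substrate incubation at room temperature.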
Lassa entry inh: Lassa virus entry inhibition | Potency, µM (doses to about 37.9 µM), for the others: at the highest dose activity change, negative = inhibition, most hits filed as inhibitors | Lassa virus pseudotype entry inhibition, cell reporter | 1.2% of 300,000 active; calls by dose curve; tested in HEK293 cells; also: potency is read from the fitted curve at half-maximal effect; nearly all actives have a fitted effect of over 50% in size
FMDV inh: antivirals against foot and mouth disease virus | FMDV antiviral cell-based qHTS | Potency, µM (doses to about 57.9 µM), for the others: top-dose activity change, negative = inhibition, usual class: inhibitors | 1.2% of 410,000 active; calls by dose curve; tested in HEK293T cells; also: read-out not given here; potency is read from the fitted curve at half-maximal effect; nearly all actives have a fitted effect of over 45% in size
Giardia FBPA inh: Giardia lamblia aldolase inhibition; Potency, µM (doses to about 59.6 µM), inactives show at the highest dose activity, negative = inhibition, usual class: inhibitors; AID 2451; 0.71% of 290,000 active; purified Giardia FBPA; also: potency is read from the fitted curve at half-maximal effect; nearly all actives have a fitted effect of over 55% in size
Target sequence (A8B2U2 whole entry, looked up): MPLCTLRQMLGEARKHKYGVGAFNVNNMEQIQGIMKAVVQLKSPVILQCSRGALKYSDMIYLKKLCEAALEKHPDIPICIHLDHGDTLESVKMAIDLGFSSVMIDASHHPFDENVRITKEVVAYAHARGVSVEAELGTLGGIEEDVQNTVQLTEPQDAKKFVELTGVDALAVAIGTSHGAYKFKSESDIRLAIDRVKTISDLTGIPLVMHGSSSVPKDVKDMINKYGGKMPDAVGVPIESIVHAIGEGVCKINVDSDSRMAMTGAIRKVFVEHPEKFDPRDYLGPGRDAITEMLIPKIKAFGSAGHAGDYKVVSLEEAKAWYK
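Giardia FBPA (40 nM reagent) was preincubated 10 min at RT with compound (up to 57.5 uM final), then substrate plus GAPDH/TPI/NAD/arsenate coupling system with diaphorase/resazurin was added; resorufin fluorescence (525/598 nm) was read after 20 min.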
Marburg entry inh: blocks Marburg virus binding to or entry into cells. Marburg virus pseudotyped entry inhibition, cell reporter. Potency, µM (top dose mostly 37.8 µM), without a hit: at the top dose activity change, negative = inhibition, usual class: inhibitors. 1.8% of 300,000 active. AID 540276; calls by dose curve; tested in HEK293 cells; also: potency is read from the fitted curve at half-maximal effect
HCMV antiviral: inhibitors of human cytomegalovirus; HFF cells, HCMV-luciferase reporter, 72 h; hits give low values; activity change, negative = inhibition, % at 57.5 µM; 4.5% of 410,000 active; in the data active = activity change below about -60%; inconclusive = no clear call, values can overlap the other calls; inactive = above about -39%
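Steps: HFFs plated, 16 h 37C; compounds added; HCMV-luciferase added to MOI 1 PFU/cell; 72 h 37C; OneGlo reagent, 5 min room temperature; luminescence read, normalized to controls.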
The depositor's hits bear a star; [ ] = remark or other dose. Unless noted, calls follow the shape of the dose curve; as a rule, active = well fitted curve in the direction sought with a large enough effect; inconclusive = small, poorly fitted or top-dose-only effect, or another doubt; inactive = no such curve, though single readings can be large; an effect the other way counts as inactive or inconclusive. % is scaled to controls: 0 for no effect and ±100 for the full control effect.

COc1cccc(N2CCN(c3ccc4nnc(CCC(=O)O)n4n3)CC2)c1 was read as Lassa entry inh 16%[46.1 µM], FMDV inh -19%, Marburg entry inh -7%[46.1 µM] and HCMV antiviral 0.
Screening CCCn1c2c(c(O)c(C(=O)NCc3ccccc3)c1=O)CCCC2 returned HCV inh 5µM*, Lassa entry inh -24%, FMDV inh -11%, Marburg entry inh -6% and HCMV antiviral 23.
For O=C(N/N=C\c1cccc(F)c1)c1ccc(-c2ccccc2)cc1 the results were HCV inh -16%, Lassa entry inh -2%[46.1 µM], FMDV inh 27%, Marburg entry inh 0%[46.1 µM] and HCMV antiviral -33.
Screening CC(C)N[C@@H](C)Cc1ccc(I)cc1 returned Marburg entry inh 16µM*.
For CC(C)C(NS(=O)(=O)c1c(Cl)cccc1Cl)C(=O)OCC(=O)c1c[nH]c2ccccc12 (stereo unspecified) the results were HCV inh inconclusive, Lassa entry inh inconclusive, FMDV inh -25%, Giardia FBPA inh -3%, Marburg entry inh inconclusive and HCMV antiviral 22.
`CC(C)[C@H](CO)Nc1nc(Nc2cccc(Cl)c2)c2ncn(C(C)C)c2n1` gave FMDV inh -19% and Giardia FBPA inh -6%.
CCCCOc1ccc(/C=C/C(=O)NC2=Nc3ccccc3NC(C)=C2C(=O)OCC)cc1OC was read as HCV inh inconclusive, Lassa entry inh 1%[46.1 µM], FMDV inh -9%, Giardia FBPA inh -3%, Marburg entry inh 6.3µM* and HCMV antiviral 70.
CN(C)/C=N/c1c(C#N)cnn1-c1ncnc2sc(-c3ccccc3)cc12 was read as HCV inh inconclusive, Lassa entry inh 11µM*, FMDV inh inconclusive, Giardia FBPA inh 4%, Marburg entry inh inconclusive and HCMV antiviral -23.
CC1CCC(C(C)C)C(OC(=O)COC(=O)c2ccccc2N)C1 (stereo unspecified) was read as HCV inh 9%, Lassa entry inh inconclusive, FMDV inh inconclusive, Giardia FBPA inh -6%, Marburg entry inh -4% and HCMV antiviral -16.
`COc1ccc(C(C)=O)cc1COC(=O)c1ccc(N)c([N+](=O)[O-])c1` gave HCV inh 11µM*, Lassa entry inh 11%, FMDV inh inconclusive, Giardia FBPA inh 1%, Marburg entry inh inconclusive and HCMV antiviral 18.
`CCOC(=O)CN1C(=O)[C@@]2(CC(C)=C[C@@H](COCc3ccccc3)O2)c2ccccc21` gave Lassa entry inh inconclusive and Marburg entry inh 7%[14.2 µM].
Screening CCOC(=O)C1(CCOc2ccccc2)CCN(Cc2cccn2-c2cccnc2)CC1 returned HCV inh inconclusive, Lassa entry inh inconclusive, FMDV inh -26%, Giardia FBPA inh 0%, Marburg entry inh inconclusive and HCMV antiviral -72*.
For Cc1ccc(C)c(N2CCN(S(=O)(=O)c3cc(C(=O)Nc4ccccc4C(F)(F)F)ccc3F)CC2)c1 the results were Lassa entry inh -18%[46.1 µM], FMDV inh -21% and HCMV antiviral -35.
For O=c1[nH]sc2ccccc12 the results were HCV inh inconclusive, Lassa entry inh -15%, FMDV inh -11%, Giardia FBPA inh -28%, Marburg entry inh inconclusive and HCMV antiviral -73*.
For CN1CCC2(CC1)Nc1nc(SCc3ccc(Cl)cc3)nn1C1=C2CN(C)CC1 the results were HCV inh 14µM*, Lassa entry inh 14µM*, FMDV inh -24%, Giardia FBPA inh -1%, Marburg entry inh inconclusive and HCMV antiviral -27.
For CC(C)CC(c1nnnn1Cc1ccco1)N1CCN(c2cccc(Cl)c2)CC1 (stereo unspecified) the results were HCV inh -14%, Lassa entry inh inconclusive, FMDV inh inconclusive, Giardia FBPA inh -2%, Marburg entry inh 8.9µM* and HCMV antiviral -2.
Screening COc1cccc(CC(=O)Nc2cc(S(=O)(=O)N3CCCCC3)ccc2C)c1 returned HCV inh inconclusive, FMDV inh -28% and HCMV antiviral 25.
For Cc1c(/C(O)=C2/C(=O)C(=O)N(Cc3cccnc3)C2c2cccs2)cnn1-c1ccccc1 (stereo unspecified) the results were HCV inh -24%, Lassa entry inh 27%, FMDV inh -10%, Giardia FBPA inh 30%, Marburg entry inh 23% and HCMV antiviral -38.
`C/C=C/OC(=O)NC(c1ccccc1)[C@@]1(C(=O)OC)CCCC1=O` (stereo partly specified) gave Giardia FBPA inh -1%[12.9 µM].
`Cc1ccc(C(=O)Nc2ccccc2-c2ccccc2)cc1S(=O)(=O)Nc1cccc(C)c1C` gave HCV inh 10µM*, Lassa entry inh -42%, FMDV inh -7%, Giardia FBPA inh -5%, Marburg entry inh inconclusive and HCMV antiviral -34.
Cc1ccccc1CN1C(=O)CN=C(c2ccccc2)c2cc(Cl)ccc21 was read as Lassa entry inh inconclusive, FMDV inh inconclusive and HCMV antiviral -71*.
Fc1cccc(-n2ncc(-c3nnnn3-c3ccccc3)c2C(F)(F)F)c1 was read as HCV inh inconclusive, Lassa entry inh inconclusive, FMDV inh -20%, Giardia FBPA inh -1%, Marburg entry inh -2% and HCMV antiviral -24.
Screening CCOC(=O)C1(CCOc2ccccc2)CCN(Cc2ccccc2O)CC1 returned HCV inh inconclusive, Lassa entry inh -6%[46.1 µM], FMDV inh -29%, Marburg entry inh inconclusive and HCMV antiviral 18.
For CCOc1ccc2c(ccc(/C=C/c3cc(C)c4cccnc4c3O)[n+]2C)c1 the results were HCV inh inconclusive, Lassa entry inh inconclusive, FMDV inh inconclusive and Marburg entry inh 16µM*.
Screening CCN(CC)S(=O)(=O)c1cc(NC(=O)c2cc([N+](=O)[O-])ccc2N2CCOCC2)ccc1C returned HCV inh inconclusive, Lassa entry inh inconclusive, FMDV inh -19%, Marburg entry inh 18µM* and HCMV antiviral inconclusive.
Cc1ccc(-n2nc3c(N4CCCC(C(=O)NCc5ccc(Cl)cc5)C4)nnc(C)c3c2C)cc1 (stereo unspecified) was read as Lassa entry inh 9%[46.1 µM], FMDV inh 5% and HCMV antiviral 8.
CC1(C)CC(N=c2cc(-c3ccccc3)oc3ccc(Cl)cc23)CC(C)(C)N1 was read as HCV inh -27%, Lassa entry inh inconclusive, FMDV inh 6%, Giardia FBPA inh 11%, Marburg entry inh inconclusive and HCMV antiviral -99*.
For Cc1cc2nccc(-c3ccncc3)n2n1 the results were HCV inh -1%, Lassa entry inh 34%[46.1 µM], FMDV inh -7%, Giardia FBPA inh 5%, Marburg entry inh 5%[46.1 µM] and HCMV antiviral -64*.
Screening Cc1cc(C2=CC(=O)C[C@H](c3ccc(F)cc3)C2)ccc1F returned FMDV inh -3% and HCMV antiviral -62*.

Source: PubChem
